Out of some 4,300 compounds screened, about 4,000 (93%) were called active. The set was probably picked from earlier hits. These entries were drawn from the full list. A number with no mark means an inactive call.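 How the source made its calls: active means inhibition above its plate's cutoff, the mean test-well inhibition plus 3 SD (cut at about 4.8% in these data); inactive means the rest.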
experiment: displacement of TO-PRO-1 from CAG DNA duplex, counter-screen for rCAG RNA repeat binder project, biochemical, fluorescence, TO-PRO-1 dye, d(CAG) DNA oligo (AID 652068); details: d(CAG) DNA oligo TO-PRO-1 dye displacement, at 3 µM, active compounds read high;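 further: 0% = DNA dye mix with DMSO and 100% = 100 µM mitoxantrone; hits displace the dye from DNA and so lower well fluorescence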

Row | Structure (SMILES) | inhibition
1 | Cc1ccc(CNC(=O)C2CCN(S(=O)(=O)c3ccc4nc5c(c(C(=O)O)c4c3)CC(C)CC5)CC2)cc1 (centres undefined) | 11.1% (active)
2 | CCCc1ccc(OCC(=O)NNC(=S)NC(=O)c2ccco2)cc1 | 14.4% (active)
3 | Cc1cc(OC(C)C(=O)Nc2ccc(S(=O)(=O)Nc3onc(C)c3C)cc2)cc(C)c1Cl (centres undefined) | 26.6% (active)
4 | O=c1oc(-c2ccccc2NS(=O)(=O)c2ccc(Cl)cc2)nc2ccccc12 | 8.49% (active)
5 | Cc1ccccc1-c1ccc2c(c1)O[C@@H](CN(C)Cc1ccc(C(=O)O)cc1)[C@@H](C)CN([C@H](C)CO)S2(=O)=O | 21.1% (active)
6 | Cc1ccc(S(=O)(=O)NCCC(c2ccccc2)c2ccccc2)cc1C(=O)O | 5.44% (active)
7 | Cc1cc(NS(=O)(=O)c2ccc(NC(=O)CSc3nnc(SCc4ccc(F)cc4)s3)cc2)nc(C)n1 | 13% (active)
8 | CSc1nnc(NC(=O)c2nc(S(=O)(=O)Cc3ccc(C)cc3)ncc2Cl)s1 | 11.6% (active)
9 | CC(=O)N(c1ccc2oc(=O)sc2c1)S(=O)(=O)c1ccc(C)cc1 | 3.88%
10 | COCCNC(=O)Nc1ccc2nc(-c3ccco3)c(-c3ccco3)nc2c1 | 28.6% (active)
11 | Cc1ccc(-n2c(SCC(=O)Nc3ccc(S(=O)(=O)Nc4nccs4)cc3)nnc2-c2cccnc2)cc1 | 24.7% (active)
12 | O=C(Nc1nc(-c2ccco2)c(-c2ccco2)s1)c1ccco1 | 16.6% (active)
13 | Cc1ccc(Nc2nc(-c3ccc(O)cc3O)cs2)nc1 | 13% (active)
14 | C=CCNc1nc(N)c(C(=C(C#N)C#N)c2ccccc2)s1 | 9.76% (active)
15 | CC(Oc1ccc2ccccc2c1)C(=O)NNC(=S)NC(=O)c1ccco1 (centres undefined) | 11.8% (active)
16 | Cc1ccc(C(=O)Oc2coc(CSc3nnc(NC(=O)c4cccs4)s3)cc2=O)cc1C | 23.1% (active)
17 | Cc1cc(Br)cn2c(Cc3cccc(F)c3)c(-c3cccc(Br)c3)nc12 | 2.14%
18 | C=CCn1c(=S)[nH]c2scc(-c3ccco3)c2c1=O | 15.4% (active)
19 | O=C(Nc1ccc(S(=O)(=O)Nc2nccs2)cc1)c1cccc(S(=O)(=O)N2CCOCC2)c1 | 5.67% (active)
20 | COc1ccc(COC(=O)NC(C(=O)O)c2ccccc2)cc1 (centres undefined) | 1.1%
21 | COc1cc(C(=O)Nn2c(O)c(C3=c4ccccc4=NC3=O)sc2=S)ccc1O | 8.15% (active)
22 | Cc1ccc(NC(=O)CSc2sc3c(O)cc(=O)[nH]c3c2C#N)cc1C | 11.8% (active)
23 | Cc1ccc(-n2ncc3c(Nc4cccc(C(=O)O)c4)ncnc32)cc1 | 4.92% (active)
24 | Oc1c(Cl)cc(Cl)c(Cl)c1Cc1c(O)c(Cl)cc(Cl)c1Cl | 76.5% (active)
25 | COc1ccc(C(=O)/C=C/c2ccc(-c3ccccc3)cc2)cc1CSCC(=O)O | 50.7% (active)

Row | Structure (SMILES) | inhibition
26 | COc1ccc(S(=O)(=O)/N=C2\C=C(NS(=O)(=O)c3ccccc3)C(=O)c3ccccc32)cc1 | 56.1% (active)
27 | N#Cc1c(-c2ccccc2)nc(SCc2ccc([N+](=O)[O-])cc2)[nH]c1=O | 17.4% (active)
28 | Cc1c(CCC(=O)N[C@@H](CC(C)C)C(=O)O)c(=O)oc2c(C)c3oc4c(c3cc12)CCCC4 | 12.2% (active)
29 | O=C(O)c1ccccc1/C=N/Nc1ccc(S(=O)(=O)Nc2ccc(Cl)cc2)cc1[N+](=O)[O-] | 27.1% (active)
30 | CC(=O)Nc1ccc(C(=O)Nc2nc(-c3cc(C)n(Cc4ccccc4)c3C)cs2)cc1 | 14.6% (active)
31 | Cc1nnc(SC(C(=O)Nc2cc(Cl)cc(Cl)c2)c2ccccc2)[nH]c1=O (centres undefined) | 28% (active)
32 | COc1ccc(Cl)cc1-n1c(=S)sc2c(=O)n(-c3ccc(F)cc3)c(SCC(=O)O)nc21 | 8.24% (active)
33 | O=C(Nc1ccc2c(c1)CCC2)c1cccc(S(=O)(=O)Nc2ccccc2Cl)c1 | 10.7% (active)
34 | Cc1ccc2cc(/C=N/Nc3ccc(C(=O)O)cc3)c(Cl)nc2c1 | 12% (active)
35 | Cc1ccc(S(=O)(=O)N2[C@@H](c3cccc4ccccc34)C(C(=O)O)=C[C@H]2C(C)(C)C)cc1 | 15.6% (active)
36 | O=C(NNC(=S)NC(=O)c1cn(-c2ccccc2)nc1-c1ccccc1)c1ccncc1 | 15.3% (active)
37 | COc1ccc(Cc2nnc(SCC(=O)Nc3ccc(C)c(Cl)c3)[nH]c2=O)cc1 | 24.4% (active)
38 | O=C(N/N=C/c1c(Cl)[nH]c2ccccc12)c1sc2ccccc2c1Cl | 17.5% (active)
39 | COc1ccc(C(CNC(=O)c2cccc(S(=O)(=O)Nc3ccccc3Cl)c2)N2CCOCC2)cc1 (centres undefined) | 27.5% (active)
40 | CCc1nnc(NS(=O)(=O)c2ccc(N=Cc3c(C)[nH]n(-c4ccc(C)cc4)c3=O)cc2)s1 | 32.2% (active)
41 | CCOC(=O)c1c(NC(=O)C2CC=CCC2C(=O)O)sc(C)c1CC (centres undefined) | 5.11% (active)
42 | Cc1ccc(-c2csc(C(C#N)=C(O)CN3CCN(C(=O)c4ccco4)CC3)n2)cc1 | 18.7% (active)
43 | Cc1ccc(C)c(Cn2nnc3c(=O)[nH]c(C(=O)Nc4ccc(F)cc4)nc32)c1 | 11.1% (active)
44 | CC1(C(=O)NS(=O)(=O)c2ccc(C#N)cc2)CCN1C(=O)c1ccc(C2CCCCC2)cc1 (centres undefined) | 14.9% (active)
45 | COc1ccc(/C=C/C(=O)c2ccc(NS(=O)(=O)c3ccc(C)cc3)cc2)cc1O | 18.4% (active)
46 | Cc1cc2nc(-c3ccco3)c(Cc3cccc(F)c3)n2c(C)c1Br | 11.8% (active)
47 | O=S(=O)(Nc1ccc(O)c2ccccc12)c1ccc(OC(F)(F)F)cc1 | 23.5% (active)
48 | COC(=O)c1ccc(COc2ccc(/C=C/C(=O)c3ccc(OC)c(CSCC(=O)O)c3)cc2OC)cc1 | 24.1% (active)
49 | NS(=O)(=O)c1ccc(NC2=CC(c3ccc(F)cc3)N(c3ccc(S(N)(=O)=O)cc3)C2=O)cc1 (centres undefined) | 15% (active)
